Compound activity (PubChem BioAssay)
Hits are enriched below; roughly 18% of the tested compounds scored in any of these assays.
PLK1 PBD inh – blocks phosphopeptide binding to human PLK1 polo-box domain | Plk1 PBD binding of FITC phosphopeptide, fluorescence polarization | Potency, µM, most hits filed as inhibitors | P53350 | AID 720504 | hit rate 2.8% among 360,000; also: series mostly up to about 57 µM; nearly all actives have a fitted effect of over 65% in size
TDP1 cell noCPT – qHTS for Inhibitors of human tyrosyl-DNA phosphodiesterase 1 (TDP1): qHTS in cells in absence of CPT | DT40 Tdp1-/- hTDP1 cells, no CPT, ATP luminescence, 48 h | Potency, µM (series often up to 46.2 µM), most hits filed as inhibitors | hit rate 15% among 420,000; also: nearly all actives have a fitted effect of over 55% in size
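Compound effects on proliferation are scored in DT40 Tdp1-/-;hTDP1 cells in the absence of CPT. ATP levels (CellTiter-Glo luminescence) are recorded after a ≥48 hr, 37 °C incubation.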
TDP1 block – TDP1 (human) enzyme inhibition. recombinant TDP1, AlphaScreen DNA substrate cleavage. Potency, µM (top dose mostly 130 µM), hits mostly inhibitors. hit rate 0.28% among 350,000. AID 485290; also: nearly all actives have a fitted effect of over 40% in size
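E. coli-derived human Tdp1, 1 nM final. Cpd preinc 15 min RT; substrate 15 nM final, 5 min RT; AS bead mix 10 ug/ml final, 10 min RT. Signal loss = tyrosine-FITC cleavage. No-enzyme wells = max signal.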
GCN5L2 inh – blocks human GCN5L2 histone acetyltransferase | Potency, µM (top dose mostly 58.9 µM), actives largely listed as inhibitors | Q92830 | hit rate 0.21% among 390,000 | GCN5L2 HAT assay, ThioGlo1 CoA-SH fluorescence
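GCN5L2 (20 nM) in 50mM HEPES pH 7.5, 0.1mM EDTA, 0.01% Tween-20 preincubated 15 min with compounds at room temperature. Reaction started with H3(1-25) 75uM, acetyl-CoA 70uM, ThioGlo1 50uM; CoA-thiol fluorescence (Ex340/Em540) read at 0 and 20 min.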
TDP1 cell CPT – DT40-hTDP1 cell growth loss with CPT; chicken DT40 Tdp1-/-;hTDP1 cells + 20 nM CPT, ATP luminescence, 48 h; Potency, µM (doses to about 46.2 µM), actives largely listed as inhibitors; hit rate 12% among 420,000; AID 686979; also: nearly all actives have a fitted effect of over 55% in size
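Chicken DT40 Tdp1-/- cells complemented with human TDP1, 400 cells/well, exposed to compounds plus 20 nM camptothecin for at least 48 h at 37 C; viability read as ATP content by CellTiter-Glo luminescence.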
VDR inh – vitamin D3 receptor (human) inhibition; AID 504847; Potency, µM, actives largely listed as inhibitors; hit rate 0.93% among 400,000; VDR-SRC2-3 peptide fluorescence polarization, 2 h; P11473
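Measured by FP: displacement of SRC2-3 coactivator peptide from VDR by library compounds, following a two-hour ambient incubation.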
Large screens that a line does not name were inactive. Calls follow the shape of the dose curve; as a rule, active = well fitted curve in the direction sought with a large enough effect; inconclusive = small, poorly fitted or top-dose-only effect, or another doubt; inactive = no such curve, though single readings can be large; an effect the other way counts as inactive or inconclusive.

COc1ccc(C(=O)N/N=C/c2ccc(OC)c(COc3c(F)c(F)cc(F)c3F)c2)cc1	TDP1 cell CPT inconclusive
CCOc1ccc(CCNC(=O)CSCC(=O)Nc2ccc(OC)cc2)cc1OCC	TDP1 cell noCPT inconclusive
COc1ccc(C(=O)N(Cc2ccccc2)Cc2ccc(OC)c(COc3ccc(NC(C)=O)cc3)c2)cc1	TDP1 cell noCPT 22µM, TDP1 cell CPT inconclusive (no result: PLK1 PBD inh, GCN5L2 inh)
Cc1ccc2c(C(=O)CCl)c(C)[nH]c2c1	TDP1 cell noCPT 2.6µM, TDP1 cell CPT 3.7µM (no result: TDP1 block)
CNC(=S)N1CCN=C1Nc1nc(C)cc(C)n1	none
Cc1ccc(NC(=O)COC(=O)C2CC2(Cl)Cl)cc1C (stereo not given)	PLK1 PBD inh 27µM, TDP1 cell noCPT inconclusive
Cn1nc(-c2ccccc2)c(CSc2ccccc2Cl)c1Cl	TDP1 cell noCPT 10µM, TDP1 cell CPT inconclusive
O=C(NCCN1CCN(c2ccccc2)CC1)c1ccccc1F	PLK1 PBD inh 24µM (no result: TDP1 block)
Cc1oc(C)c2c(=O)cc(-c3ccc4c(c3)OCO4)cc(OC(=O)c3ccccc3Br)c12	TDP1 cell noCPT inconclusive, TDP1 cell CPT 16µM (no result: PLK1 PBD inh)
COc1ccc2c(c1)sc1ncc(C(=O)NCc3cccc(C)c3)c(=O)n12	none (no result: PLK1 PBD inh)
CCOc1cc(N2CCOCC2)c(OCC)cc1NC(=O)C1CC(=O)N(c2ccc(C)cc2)C1 (stereo not given)	TDP1 cell noCPT inconclusive (no result: TDP1 block)
CCOC(=O)c1ccc(N2C(=O)c3n[nH]c(C)c3C2c2cccc(Br)c2)cc1 (stereo not given)	TDP1 cell noCPT inconclusive, TDP1 cell CPT inconclusive (no result: PLK1 PBD inh)
NS(=O)(=O)c1ccc(NC(CNS(=O)(=O)c2ccccc2)c2ccccc2)cc1 (stereo not given)	none
CCN(Cc1ccccc1)C(=O)c1cc2ccc3cccnc3c2[nH]1	TDP1 cell noCPT 18µM, TDP1 cell CPT inconclusive (no result: PLK1 PBD inh)
COc1ccc(C(CC(=O)Nc2ccc(C)cn2)N2Cc3ccccc3C2=O)cc1 (stereo not given)	TDP1 cell noCPT inconclusive (no result: TDP1 block)
CSc1cccc(NC(=O)CC(c2cccs2)N2Cc3ccccc3C2=O)c1 (stereo not given)	TDP1 cell noCPT inconclusive, TDP1 cell CPT 16µM (no result: PLK1 PBD inh)
CC(C)N(CCCNC(=O)Cn1c(=O)c2cccn2c2ccccc21)Cc1ccccc1	TDP1 cell CPT 18.4µM
COCC(=O)Nc1ccc(S(=O)(=O)NCC2CCCO2)cc1 (stereo not given)	none (no result: TDP1 block)
Nc1ccccc1NC(=O)c1ccccc1	TDP1 cell noCPT 18.4µM, TDP1 cell CPT 20.6µM
COc1cc(C2C(C#N)=C(N)Oc3c2ccc2ccccc32)ccc1OCC(=O)Nc1ccc(C)cc1 (stereo not given)	TDP1 cell noCPT inconclusive, TDP1 cell CPT inconclusive
CCCC(=O)Nc1sc(-c2ccccc2)c(-c2ccccc2)c1C(=O)O	none (no result: TDP1 block, GCN5L2 inh)
COc1ccc(-c2cc(C(=O)NCCc3ccc(OC)c(OC)c3)c3ccccc3n2)cc1	TDP1 cell noCPT 12µM, TDP1 cell CPT 18µM (no result: PLK1 PBD inh)
COC(=O)[C@@H]1CCCN1Cc1ccc2c(c1)CN(Cc1ccc(OC)c(C)c1)CCO2	none (no result: PLK1 PBD inh, TDP1 block, GCN5L2 inh, VDR inh)
O=C(O)c1ccccc1Nc1cc(Cl)cc(Cl)c1	GCN5L2 inh inconclusive, VDR inh inconclusive (no result: PLK1 PBD inh, TDP1 cell noCPT, TDP1 cell CPT)
CCn1cc2nc(SCC(=O)Nc3ccc(OC)cc3OC)n(Cc3ccc(OC)cc3)c(=O)c2n1	TDP1 cell noCPT 2.6µM, TDP1 cell CPT 4.1µM
S=C(NCCc1ccccc1)Nc1ccccn1	TDP1 cell noCPT 18µM, TDP1 cell CPT 6.5µM
CCOc1ccc(Cl)cc1S(=O)(=O)n1nnc2ccccc21	PLK1 PBD inh 27µM, TDP1 cell noCPT inconclusive, TDP1 cell CPT 16µM
Cc1ccc2[nH]cc(C(=O)CCl)c2c1	PLK1 PBD inh 15µM, TDP1 cell noCPT 4.1µM, TDP1 cell CPT 2.6µM
